# Reference: PubChem BioAssay
# Assays:
# [1] = tested on: Human papillomavirus type 1a protein E7 (residues 44-93); experiment: small molecules binding HPV E7 44-93 – biochemical, small-molecule microarray, residues 44-93, 635 nm fluorescence, primary screen (AID 1108); conditions: fluorescence 635 nm, higher = more signal;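 further: E7 fragment applied at 1 µg/mL in TBST for 1 h at 4 C; score combines spot fluorescence with its signal to noise ratio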
# [2] = hepatitis C replication reporter changes, two-sided – Huh7 cells, luciferase reporter, HCV replication inhibitor project, primary screen (AID 1109); conditions: Huh7 HCV replicon luciferase reporter, 48 h; higher = more signal;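 further: huh7 hepatoma cells harbouring a luciferase neomycin HCV replicon reporter; luciferase luminescence as measure of HCV replicon replication; test concentration not given here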
# [3] = molecular target: Left-right determination factor 2 (Homo sapiens) (UniProt O00292); experiment: small molecules binding LEFTY2 protein – biochemical, small-molecule microarray, 635 nm fluorescence scan, primary screen (AID 1110); conditions: higher = more signal
# Left-right determination factor 2 (Homo sapiens), sequence (O00292 whole entry, looked up): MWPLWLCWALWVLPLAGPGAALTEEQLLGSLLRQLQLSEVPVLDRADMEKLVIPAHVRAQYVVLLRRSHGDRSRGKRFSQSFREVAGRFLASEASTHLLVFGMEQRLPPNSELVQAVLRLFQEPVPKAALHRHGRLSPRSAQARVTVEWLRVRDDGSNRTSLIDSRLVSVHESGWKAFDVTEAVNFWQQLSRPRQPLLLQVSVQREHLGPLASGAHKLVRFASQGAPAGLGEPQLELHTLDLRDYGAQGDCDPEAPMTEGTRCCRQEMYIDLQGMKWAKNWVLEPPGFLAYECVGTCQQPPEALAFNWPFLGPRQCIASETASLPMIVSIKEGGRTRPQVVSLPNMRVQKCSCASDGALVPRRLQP
# [4] = molecular target: Calmodulin-1 (Homo sapiens) (UniProt P0DP23); experiment: small molecules binding calmodulin-1 with EGTA – biochemical, small-molecule microarray, Cy5-labelled CALM1, profiling panel (AID 1111); conditions: Cy5-CALM1 binding fluorescence, higher = more signal;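 further: labelled calmodulin applied in Tris saline Tween buffer holding calcium plus EGTA and DTT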
# [5] = molecular target: Calmodulin-1 (Homo sapiens) (UniProt P0DP23); experiment: small molecules binding Ca-loaded calmodulin-1 – biochemical, small-molecule microarray, Cy5-labelled CALM1, plus calcium, artefact control for SMM control-protein annotation, profiling panel (AID 1112); conditions: Cy5-CALM1 binding fluorescence, higher = more signal;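 further: score merges spot fluorescence with signal to noise from triplicate slides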
# [6] = probe aWnt5a binding to arrayed compounds – biochemical, biotinylated probe, 635/667 nm fluorescence, primary screen (AID 1113); conditions: small-molecule microarray, higher = more signal;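 further: score merges 667 nm fluorescence intensity with signal-to-noise per printed feature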
# [7] = probe aShh binding to arrayed compounds – biochemical, biotinylated probe, 635/667 nm fluorescence, primary screen (AID 1114); conditions: small-molecule microarray, higher = more signal;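 further: probe is biotin-labelled aShh protein from a stem cell growth factor screen; measures binding of labelled protein to compounds printed on the slide; score merges feature fluorescence at 667 nm with signal-to-noise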
# [8] = probe aNog binding to arrayed compounds – biochemical, biotinylated probe, 635/667 nm fluorescence, primary screen (AID 1115); conditions: small-molecule microarray, higher = more signal;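 further: probe is biotinylated aNog protein used at 0.15 µg/mL for 1 h at 4 C; z-score combines 667 nm fluorescence of each spot with its signal to noise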
# [9] = molecular target: Torsin-1A-interacting protein 1 (Homo sapiens) (UniProt Q5JTV8); experiment: compound microarray binding of lysate hLAP1 – cell lysate, small-molecule microarray, COS7 lysate, 635/667 nm fluorescence, primary screen (AID 1116); conditions: 635 nm fluorescence, higher = more signal
# Torsin-1A-interacting protein 1 (Homo sapiens), sequence (Q5JTV8 whole entry, looked up): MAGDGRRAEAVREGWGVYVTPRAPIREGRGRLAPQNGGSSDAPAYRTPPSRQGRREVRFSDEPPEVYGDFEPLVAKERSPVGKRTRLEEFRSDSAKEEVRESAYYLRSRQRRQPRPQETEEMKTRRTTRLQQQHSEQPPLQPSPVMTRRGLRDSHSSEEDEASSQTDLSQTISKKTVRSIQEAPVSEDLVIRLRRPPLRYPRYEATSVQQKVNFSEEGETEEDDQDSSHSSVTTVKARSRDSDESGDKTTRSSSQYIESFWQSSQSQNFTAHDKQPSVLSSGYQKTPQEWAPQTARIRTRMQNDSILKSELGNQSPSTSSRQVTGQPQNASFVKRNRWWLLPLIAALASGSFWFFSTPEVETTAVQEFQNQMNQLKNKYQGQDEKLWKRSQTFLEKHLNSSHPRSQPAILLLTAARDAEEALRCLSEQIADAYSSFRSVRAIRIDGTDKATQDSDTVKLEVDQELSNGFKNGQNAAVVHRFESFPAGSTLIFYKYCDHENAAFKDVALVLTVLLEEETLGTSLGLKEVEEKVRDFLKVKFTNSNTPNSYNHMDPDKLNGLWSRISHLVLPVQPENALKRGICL
# [10] = molecular target: Alpha-bungarotoxin (Bungarus multicinctus) (UniProt P60615); experiment: compounds binding labelled alpha-BTX control protein – biochemical, small-molecule microarray, Alexa647 label, 635/667 nm fluorescence, artefact control for SMM control protein annotation, profiling panel (AID 1117); conditions: alpha-BTX-A647 binding fluorescence, higher = more signal
# Alpha-bungarotoxin (Bungarus multicinctus), sequence (P60615 whole entry, looked up): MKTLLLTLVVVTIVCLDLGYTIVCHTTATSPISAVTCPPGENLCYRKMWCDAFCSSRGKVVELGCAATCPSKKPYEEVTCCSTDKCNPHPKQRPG
Compound,composite z-score [1],z-score [2],composite z-score [3],composite z-score [4],composite z-score [5],composite z-score [6],composite z-score [7],composite z-score [8],composite z-score [9],composite z-score [10]
COCCOC(=O)N1C(=O)[C@@]2(c3cc(C#CC4(O)CCCCCC4)ccc31)[C@H](C(=O)N1CCN(c3ncccn3)CC1)[C@H]1C(=O)O[C@H](c3ccccc3)[C@H](c3ccccc3)N1[C@@H]2c1ccc(O)cc1,0.958,-1.69,-0.28,1.56,1.05,0.0633,0.128,-0.261,1.53,1.61
C=C[C@H](C)[C@H](OC(=O)Nc1ccc(SC)cc1)c1ccc(O)c2ccccc12,-1.97,-0.766,-0.256,-0.413,0.273,-0.325,0.0952,-0.383,-0.0193,-0.385
CCOC(=O)C1=CCC(c2cccc(Cl)c2)O1 (stereo not given),0.377,-1.74,0.005,-0.314,-0.571,-0.0492,0.0796,0.59,0.291,-0.383
Cc1ccc(S[C@]2(C(=O)O)CC(=O)N(C3CCCCC3)[C@@H]2c2ccc(CO)cc2)cc1,0.755,-1.2,-0.442,0.381,-1.39,0.0581,0.428,1.1,0.578,0.842
[N-]=[N+]=Nc1ccccc1[C@@H]1OC(c2ccc(OCCCO)cc2)=N[C@]1(CCS(=O)(=O)c1ccccc1)C(=O)NCc1ccccc1,1.41,0.0858,0.343,2.03,0.603,0.0338,0.0469,1.6,2.15,1.9
COCCCNC(=O)[C@@]1(C)c2ccccc2C(=O)N(c2ccc(C)cn2)[C@H]1c1ccc(CO)cc1,-0.588,-0.0063,-0.877,-0.949,-1.12,-0.172,0.283,-0.911,1.69,-1.65
COC(=O)[C@@]1(Cc2ccccc2N=[N+]=[N-])N=C(c2ccc(OCCCO)cc2)O[C@H]1c1ccccc1,1.34,-3.38,-0.319,0.694,0.278,0.0136,0.0121,-0.466,1.37,0.873
C[C@@H]1ON(c2ccccc2)[C@H](c2ccccc2)[C@H]1C(=O)N1C(=O)OC[C@H]1Cc1ccccc1,1.06,-0.782,0.567,-0.137,-0.542,0.765,-0.304,-0.282,0.28,0.327
COC(=O)[C@@]1(Cc2ccc(OC)cc2)[C@H]2c3cc(C(=O)N4CCCC4)n(CCc4ccc(O)c(OC)c4)c3C[C@H]2CN1C(=O)c1ccccc1,0.333,-0.917,-0.448,0.346,0.225,0.114,0.03,1.03,0.39,0.184
COCCCNC(=O)[C@@H]1c2ccccc2C(=O)N(Cc2cc(F)cc(C(F)(F)F)c2)[C@H]1c1ccc(CO)cc1,-1.6,-0.252,-1.36,-0.365,-0.167,-0.212,-0.153,-0.285,-1.13,-0.4
COCCOC(=O)N1C(=O)[C@@]2(c3cc(C#Cc4ccc(OC)cc4)ccc31)[C@H](C(=O)N1CCc3cc(OC)c(OC)cc3C1)[C@H]1C(=O)O[C@H](c3ccccc3)[C@H](c3ccccc3)N1[C@@H]2c1ccc(O)cc1,1.13,-0.246,0.582,0.111,-0.575,0.0088,0.191,-0.407,0.575,1.78
COCCCNC(=O)[C@]1(Cc2ccccc2)N=C(c2ccc(OCCCO)cc2)O[C@@H]1c1ccccc1N=[N+]=[N-],1.24,-3.4,-0.314,1.61,0.24,0.008,-0.0866,0.433,0.997,0.974
CC1C=C(CCCO)C=C(C(=O)OCCS(C)(=O)=O)C(C(=O)OCCS(C)(=O)=O)=CN1Cc1cccc(OC(F)(F)F)c1 (stereo not given),1.11,-1.82,-0.152,1.7,1.09,0.027,0.481,1.27,2.99,0.761
COCCOC(=O)N1C(=O)[C@@]2(c3cc(C#CCNC(N)=O)ccc31)[C@H](c1ccc(OCCO)cc1)N1[C@H](c3ccccc3)[C@H](c3ccccc3)OC(=O)[C@H]1[C@@H]2C(=O)N1CCN(c2ncccn2)CC1,1.23,-0.0743,0.93,0.515,0.53,0.0657,-0.138,-0.0724,0.895,0.505
COCCOC(=O)N1C(=O)[C@@]2(c3cc(C#CCNC(N)=O)ccc31)[C@H](C(=O)N1CCCCCCC1)[C@H]1C(=O)O[C@H](c3ccccc3)[C@H](c3ccccc3)N1[C@@H]2c1ccc(OCCO)cc1,0.748,-0.431,0.277,1.13,0.801,0.0075,-0.138,-0.118,0.263,1.09
CCCCCCC#C[Si](O[C@H](c1ccccc1)c1cn(Cc2cccc(Cl)c2)nn1)(C(C)C)C(C)C,0.564,-0.775,0.198,-0.0008,-0.159,-0.124,-0.0035,-0.118,0.343,-0.0766
COC(=O)[C@@]1(Cc2ccc(F)cc2)[C@@H]2[C@@H](CC(=O)[C@H]2CC(=O)C(=O)N2CCCC2)CN1C(=O)c1ccccc1,1.43,-2.01,-0.412,2.17,1.01,0.135,0.338,2.34,0.739,1.03
